From PubChem BioAssay

Experiment: anti-His antibody binders, primary screen, artefact control for SMM control protein annotation, biochemical, small-molecule microarray, 635 nm fluorescence (AID 1128);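 further: score merges feature fluorescence with signal-to-noise for each printed compound spot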
Settings: anti-His Alexa647 antibody binding, higher = more signal

Row | Structure (SMILES) | composite z-score
1 | CCN1C(=O)[C@H]2[C@H]3[C@H](O)[C@H](O)CC(=NOCC=C(C)CCC=C(C)C)[C@H]3CC[C@H]2C1=O | 0.918
2 | O=C1[C@H]2[C@H]3[C@H](O)[C@H](O)CC(=NOCc4ccccc4)[C@@H]3CC[C@H]2C(=O)N1C1CCCCC1 | 0.157
3 | CC(C)=CCCC(C)=CCON=C1[C@H]2CCn3c(=O)n(Cc4cc5c(cc4Cl)OCO5)c(=O)n3[C@H]2[C@H](O)[C@@H]2O[C@H]12 | 0.321
4 | CCCNC(=O)OC[C@H]1O[C@H](CCON=C[C@@H](OC)[C@H](C)C=CCC(=O)OC)C=C[C@@H]1Oc1ccc(OC)cc1 | 2.2
5 | COC(=O)[C@H](C)NC(=O)[C@@H](C)CO | 0.548
6 | C=CCOC(=O)[C@H]1[C@@H]2C(=O)O[C@@H](c3ccccc3)[C@@H](c3ccccc3)N2[C@@H](c2ccc(OCCOC(=O)[C@H]3C[C@H]4C(=O)N5CCC[C@H]5C(=O)N4[C@H]3c3cccc(OCCO)c3)cc2)[C@]12C(=O)Nc1ccc(I)cc12 | 3.59
7 | CCCCC(=C=CC[C@H](O)c1ccccc1OCCO)C[C@H](O)COCc1ccccc1 | -1.29
8 | COc1ccc(-c2ccc3c(n2)CCCN3CC(O)CN2CCCc3nc(C)c(C)cc32)cc1 (centres undefined) | 2.62
9 | C[C@H]1Cc2c(-c3ccccc3)nc3c(c2CO1)CN(CCOc1ccccc1)CC3 | 1.08
